Bioassay records: PubChem BioAssay, several laboratories
CYP2C9 activ – CYP2C9 (human) activation; recombinant CYP2C9, luciferin-H conversion, luminescence; active compounds read high; factor 1 = untreated enzyme, 0 = blocked; activation factor at 5 µM; hit rate 1.4% among 96,000; AID 1024;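 active means activation factor of 2 or more for CYP2C9 at a 5 µM dose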;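 further: 0 = sulfaphenazole-blocked wells and 1 = vehicle-only wells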
Target sequence (P11712 whole entry, looked up): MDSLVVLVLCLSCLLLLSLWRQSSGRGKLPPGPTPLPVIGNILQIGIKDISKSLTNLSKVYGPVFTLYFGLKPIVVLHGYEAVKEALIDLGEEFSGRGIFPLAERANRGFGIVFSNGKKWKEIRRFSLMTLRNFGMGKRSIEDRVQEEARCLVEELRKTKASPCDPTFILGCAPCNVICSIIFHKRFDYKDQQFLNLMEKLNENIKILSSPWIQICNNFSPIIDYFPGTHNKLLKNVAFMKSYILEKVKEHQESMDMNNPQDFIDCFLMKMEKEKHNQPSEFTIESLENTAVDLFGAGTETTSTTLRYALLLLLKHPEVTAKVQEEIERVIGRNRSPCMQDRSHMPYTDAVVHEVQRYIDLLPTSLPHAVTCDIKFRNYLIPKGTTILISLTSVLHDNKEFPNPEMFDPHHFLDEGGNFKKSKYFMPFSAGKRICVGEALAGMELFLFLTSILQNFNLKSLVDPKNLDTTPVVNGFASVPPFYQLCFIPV
EphB4 ephrin blk – antagonists of human EphB4-ephrin-B2 interaction. P54760. EphB4 LBD / TNYL-RAW-Alexa532 peptide, fluorescence polarization. inhibition, % at 7 µM. hit rate 0.15% among 97,000;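 active means inhibition above the screen-wide mean inhibition plus 3 SD, cut at about 15% in these data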;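 further: 0% = DMSO wells and 100% = excess unlabeled TNYL-RAW peptide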
CYP2C9 inh – human CYP2C9 inhibition | inhibition, % at 5 µM | AID 777 | hit rate 20% among 96,000 | CYP2C9 Supersomes, luciferin-H conversion, luminescence;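 active means blocking of liver enzyme CYP2C9 beyond about 50% at 5 µM, limit read from the data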
CYP2C19 inh – blocks human cytochrome P450 2C19; inhibition, % at 5 µM; AID 778; P33261; CYP2C19 Supersomes, luciferin-H EGE luminescence, 30 min; hit rate 21% among 96,000;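 active means CYP2C19 inhibition above a set limit at 5 µM in the primary screen, cut at about 50% in these data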;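 further: plate controls were negative control wells for no effect and 2.5 mM tranylcypromine positive control for full effect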
CYP2C19 activ – increases human CYP2C19 enzyme activity. P33261. recombinant CYP2C19, luciferin-H EGE luminescence; active compounds read high; 0 = fully inhibited enzyme, 1 = untreated enzyme. activation factor at 5 µM. 96,000 tested, under 10 active;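 active means activation factor of at least 2 at 5 µM in the primary screen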;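 further: 0 = wells with 2.5 mM tranylcypromine and 1 = vehicle-only wells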
The depositor's hits bear a star; / = not tested or not shown. Most compounds without a hit are left out; they make up all but 27% or so of the library.

SMILES	CYP2C9 activ	EphB4 ephrin blk	CYP2C9 inh	CYP2C19 inh	CYP2C19 activ
Cc1[nH]n(-c2ccccc2)c(=O)c1CCOC(=O)c1cccc(C(F)(F)F)c1	1	-2.1	-2.0	78.2*	0.2
CCc1ccc(C2=CC(c3cc(Br)ccc3F)n3ncnc3N2)cc1 (stereo not given)	/	-1.5	/	/	/
CCCN(CC1CC1)C(=O)CSc1nnc(-c2cc(-c3cccs3)nc3ccccc23)o1	0.4	-0.9	55.4*	0.0	1
CSc1nnc(C)c(/C=C/Nc2ccc(F)cc2)n1	0.6	4.8	38.9	18.5	0.8
CC1CCCC(NC(=O)COC(=O)c2ccc(S(=O)(=O)N3CCOCC3)cc2)C1C (stereo not given)	0.8	2.2	22.9	9.1	0.9
COC(=O)c1ccc(C(C(=O)NC2CCCCC2)N(C(=O)Cc2cccs2)C2CC2)cc1 (stereo not given)	0.8	5.3	18.4	18.8	0.8
COC(=O)Nc1sc2c(c1C(=O)N1CCOCC1)CCC(C)C2 (stereo not given)	1.1	-4.4	-8.2	0.8	1
CC(C)c1cc(NC(=O)CSc2nnc(-c3ccccc3F)n2C)on1	0.4	/	58.3*	39.9	0.6
COc1ccc(C2C(C#N)=C(N)OC3=C2C(=O)CC(C)(C)C3)c(OC)c1OC (stereo not given)	0.3	/	71.4*	39.6	0.6
O=C(CCCN1C(=O)CCC1=O)Nc1ccc2c(c1)OCO2	0.9	-9.7	5.1	16.3	0.8
O=C(Cc1cccs1)N1CCN(C(=O)C2CCCO2)CC1 (stereo not given)	1.1	-0.7	-9.5	8.6	0.9
Cc1ccc(S(=O)(=O)NCc2ccncc2)cc1	0.8	0.5	24.3	97.3*	0
Nc1c(C(=O)NCCN2CCOCC2)c2nc3ccccc3nc2n1CCc1ccccc1F	0.7	-6.8	30.9	22.7	0.8
CCSc1nc(C)cc(C)c1S(=O)(=O)c1ccccc1C	1.5	5.4	-45.6	41.5	0.6
COc1ccc(NC(=S)NN2CCN(C)CC2)cc1	1.1	4.5	-12.0	0.5	1
COCCNC(=O)C(C)N1c2cccc3cccc(c23)S1(=O)=O (stereo not given)	/	2.9	/	/	/
CSc1nnc(-c2ccco2)n1-c1ccccc1	0.9	0.0	13.7	23.6	0.8
O=C(Nc1nc2ccc(S(=O)(=O)N3CCCCC3)cc2s1)c1cccnc1	0.7	0.2	33.3	7.2	0.9
Cc1cc(C)c2[nH]c(=O)c(=O)[nH]c2c1	/	-3.3	/	/	/
Cn1nnnc1SCc1nc2ccccc2[nH]1	0.9	-8.6	9.6	36.9	0.6
Cc1cccc(-n2nnnc2SC(C)C(=O)NCCC2=CCCCC2)c1 (stereo not given)	0.9	-11.8	10.2	19.9	0.8
O=C(Cn1nc(Cc2cccnc2)c2ccccc2c1=O)NCCCN1CCCC1=O	0.5	0.8	46.0	-8.4	1.1
COc1ccccc1C(c1nnnn1Cc1ccccc1)N1CCN(c2nc3ccccc3s2)CC1 (stereo not given)	0.4	/	55.6*	47.2	0.5
O=[N+]([O-])c1ccc(Cl)c(/C=N/N2CCN(C3c4ccccc4-c4ccccc43)CC2)c1	1.1	-6.6	-6.3	-1.1	1
CN(C)c1ccc(N=Cc2nc(-c3ccccc3)oc2O)cc1	0.7	4.5	31.0	50.3*	0.5
SMILES	CYP2C9 activ	EphB4 ephrin blk	CYP2C9 inh	CYP2C19 inh	CYP2C19 activ
Cc1nc(CNS(=O)(=O)c2cccc(F)c2)cs1	0.9	-6.2	5.1	27.7	0.7
CCOC(=O)CSc1nc2c(c(=O)[nH]c(=O)n2C)n1C/C=C(/C)Cl	1	-0.2	-2.7	-8.6	1.1
CN(C)c1nc(OCC(=O)NC(C)(C)C)nc(N(C)C)n1	1	-1.3	-0.7	37.3	0.6
COc1ccc(-n2c(=O)cc(N3CCN(c4ccccc4)CC3)[nH]c2=O)cc1	0.9	-6.3	5.1	9.9	0.9
CN(C)CC(=O)Nc1nc(-c2ccccc2)cs1	1.1	0.6	-6.1	-2.8	1
CCCN1Cc2cccc(C(=O)NCc3cccs3)c2C1=O	0.5	4.7	52.0*	73.3*	0.3
C=CCNc1nc(NCCN2CCOCC2)nc(N2CCOCC2)n1	1.2	0.2	-15.8	-13.2	1.1
Cc1ccccc1NC(=O)C1Cc2ccccc2C(=O)O1 (stereo not given)	0.8	8.8	15.8	71.0*	0.3
Cc1cc(NS(=O)(=O)c2ccc(C3CCCCC3)cc2)no1	0.6	-6.7	37.7	11.9	0.9
COc1ccc(N(CC(=O)Nc2ccc(C)c(C)c2)S(=O)(=O)c2c(C)n[nH]c2C)cc1	0.3	-7.4	72.0*	82.3*	0.2
Cc1cc2c(=O)n(CC(=O)N3CCN(c4ccccc4)CC3)cnc2s1	1.1	-2.6	-13.1	-7.3	1.1
Cc1c(C(=O)O)oc2ccc(S(=O)(=O)N(CC(C)C)CC(C)C)cc12	0.6	/	35.9	-5.4	1.1
CCOC(=O)C1=C(C)NC(SC)=NC1c1ccc(OC)cc1 (stereo not given)	/	4.6	/	/	/
Cn1ncc(Cl)c1C(=O)NC(=S)Nc1sc2c(c1C#N)CCCCC2	0.4	-1.8	63.1*	16.9	0.8
COC(=O)C1=C(C)OC(N)=C(C#N)C1c1c(C)nn(-c2ccccc2)c1Cl (stereo not given)	0	-5.8	96.0*	97.0*	0
Cc1nc(NC(=O)CSc2nnnn2Cc2ccccc2)sc1C	0.5	-6.5	51.0*	81.4*	0.2
c1ccc(Cn2nnnc2C(c2ccccc2)N2CCN(c3nc4ccccc4s3)CC2)cc1 (stereo not given)	0.4	0.8	64.7*	57.8*	0.4
COc1cccc(-c2nnn(CC(=O)Nc3cc(OC)c(NC(=O)c4ccco4)cc3OC)n2)c1	0.5	4.7	54.1*	35.0	0.7
CCCS(=O)(=O)N1CCC(C(=O)NCCc2ccccc2)CC1	0.8	-11.3	20.9	-0.1	1
CN(C)/C=N/c1ncnc2c1cnn2-c1ccc(C(F)(F)F)cn1	/	-3.8	/	/	/
COc1ccccc1-c1nnc(SCC(=O)Nc2ccc(S(N)(=O)=O)cc2)n1C	0.2	-2.0	76.5*	38.0	0.6
O=c1cc(-c2ccccc2)nc2nc(-c3ccccc3)[nH]n12	0.4	2.1	58.8*	-0.6	1
CCOc1ncccc1C(=O)NCc1ccc(OC)cc1	0.5	0.0	52.5*	51.7*	0.5
Cc1sc2ncnc(NCC3(N4CCOCC4)CCCCC3)c2c1C	0.4	1.7	60.2*	30.3	0.7
